In PubChem BioAssay:

Tests used:
[1] = system: Human papillomavirus type 1a protein E7 (residues 44-93); assay: HPV1a E7 fragment binders on microarrays, primary screen, biochemical, small-molecule microarray, residues 44-93, 635 nm fluorescence (AID 1108); conditions: small-molecule microarray binding, fluorescence 635 nm; higher = more signal;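 note: E7 fragment applied at 1 µg/mL in TBST for 1 h at 4 C; score combines spot fluorescence with its signal to noise ratio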
[2] = modulators of HCV replicon luciferase signal, primary screen, HCV replication inhibitor project, Huh7 cells, luciferase reporter (AID 1109); conditions: 48 h, higher = more signal;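 note: huh7 hepatoma cells harbouring a luciferase neomycin HCV replicon reporter; luciferase luminescence as measure of HCV replicon replication; test concentration not given here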
[3] = target: Left-right determination factor 2 (Homo sapiens) (UniProt O00292); assay: LEFTY2 binders on small-molecule microarrays, primary screen, biochemical, small-molecule microarray, 635 nm fluorescence scan (AID 1110); conditions: LEFTY2 binding, higher = more signal
[4] = target: Calmodulin-1 (Homo sapiens) (UniProt P0DP23); assay: CALM1 binders on microarrays, EGTA buffer, profiling panel, biochemical, small-molecule microarray, Cy5-labelled CALM1 (AID 1111); conditions: Cy5-CALM1 binding fluorescence, higher = more signal;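 note: labelled calmodulin applied in Tris saline Tween buffer holding calcium plus EGTA and DTT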
[5] = target: Calmodulin-1 (Homo sapiens) (UniProt P0DP23); assay: calcium-bound CALM1 binders on microarrays, profiling panel, artefact control for SMM control-protein annotation, biochemical, small-molecule microarray, Cy5-labelled CALM1, plus calcium (AID 1112); conditions: Cy5-CALM1 binding fluorescence, higher = more signal;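 note: score merges spot fluorescence with signal to noise from triplicate slides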
[6] = small-molecule microarray binders of probe aWnt5a, primary screen, biochemical, biotinylated probe, 635/667 nm fluorescence (AID 1113); conditions: higher = more signal;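 note: score merges 667 nm fluorescence intensity with signal-to-noise per printed feature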
[7] = small-molecule microarray binders of probe aShh, primary screen, biochemical, biotinylated probe, 635/667 nm fluorescence (AID 1114); conditions: higher = more signal;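 note: probe is biotin-labelled aShh protein from a stem cell growth factor screen; measures binding of labelled protein to compounds printed on the slide; score merges feature fluorescence at 667 nm with signal-to-noise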
[8] = small-molecule microarray binders of probe aNog, primary screen, biochemical, biotinylated probe, 635/667 nm fluorescence (AID 1115); conditions: higher = more signal;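 note: probe is biotinylated aNog protein used at 0.15 µg/mL for 1 h at 4 C; z-score combines 667 nm fluorescence of each spot with its signal to noise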
[9] = target: Torsin-1A-interacting protein 1 (Homo sapiens) (UniProt Q5JTV8); assay: LAP1 binders from COS7 cell lysate, primary screen, small-molecule microarray, 635/667 nm fluorescence (AID 1116); conditions: COS7-hLAP1 lysate binding, 635 nm fluorescence, higher = more signal
[10] = target: Alpha-bungarotoxin (Bungarus multicinctus) (UniProt P60615); assay: alpha-bungarotoxin binders on microarray, profiling panel, artefact control for SMM control protein annotation, biochemical, small-molecule microarray, Alexa647 label, 635/667 nm fluorescence (AID 1117); conditions: alpha-BTX-A647 binding fluorescence, higher = more signal
Sequence of Alpha-bungarotoxin (Bungarus multicinctus) (P60615 whole entry, looked up): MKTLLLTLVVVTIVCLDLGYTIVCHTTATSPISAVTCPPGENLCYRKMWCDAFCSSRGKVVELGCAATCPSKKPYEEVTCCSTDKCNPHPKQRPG

Sequence of Torsin-1A-interacting protein 1 (Homo sapiens) (Q5JTV8 whole entry, looked up): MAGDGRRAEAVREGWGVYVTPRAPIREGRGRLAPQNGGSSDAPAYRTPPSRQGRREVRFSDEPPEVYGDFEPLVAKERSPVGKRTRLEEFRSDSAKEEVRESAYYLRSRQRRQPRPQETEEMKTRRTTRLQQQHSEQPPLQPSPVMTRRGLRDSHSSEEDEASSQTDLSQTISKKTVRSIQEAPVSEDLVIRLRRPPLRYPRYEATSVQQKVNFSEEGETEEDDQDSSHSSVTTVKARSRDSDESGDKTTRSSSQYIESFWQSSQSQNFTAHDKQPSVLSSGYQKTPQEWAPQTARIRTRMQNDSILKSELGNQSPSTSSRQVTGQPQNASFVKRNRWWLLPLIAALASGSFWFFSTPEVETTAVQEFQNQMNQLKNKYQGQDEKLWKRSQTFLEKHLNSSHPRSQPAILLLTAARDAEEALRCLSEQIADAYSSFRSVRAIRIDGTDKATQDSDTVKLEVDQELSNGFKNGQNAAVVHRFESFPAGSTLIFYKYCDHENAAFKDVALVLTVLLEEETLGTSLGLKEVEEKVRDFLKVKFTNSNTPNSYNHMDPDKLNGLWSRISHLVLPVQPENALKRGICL
Sequence of Left-right determination factor 2 (Homo sapiens) (O00292 whole entry, looked up): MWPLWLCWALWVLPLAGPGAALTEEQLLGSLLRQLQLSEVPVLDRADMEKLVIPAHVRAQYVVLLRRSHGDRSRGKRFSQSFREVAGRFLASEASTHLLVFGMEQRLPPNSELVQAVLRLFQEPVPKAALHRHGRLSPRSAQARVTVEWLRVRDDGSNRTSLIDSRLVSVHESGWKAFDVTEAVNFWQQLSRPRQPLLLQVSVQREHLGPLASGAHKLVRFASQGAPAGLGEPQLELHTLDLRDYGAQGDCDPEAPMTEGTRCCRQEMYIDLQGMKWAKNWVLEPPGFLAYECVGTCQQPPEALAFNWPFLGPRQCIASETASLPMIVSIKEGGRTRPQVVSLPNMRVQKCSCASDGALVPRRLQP

| SMILES | composite z-score [1] | z-score [2] | composite z-score [3] | composite z-score [4] | composite z-score [5] | composite z-score [6] | composite z-score [7] | composite z-score [8] | composite z-score [9] | composite z-score [10] |
| --- | --- | --- | --- | --- | --- | --- | --- | --- | --- | --- |
| COc1cc(NN2C(C(O)C3CCCCC3)C=CC3C(=O)N(C)C(=O)C32)cc(OC)c1OC (stereo not given) | 1.44 | -0.611 | 0.0347 | 2.01 | 0.964 | 0.265 | 0.417 | 1.32 | 1.32 | 1.72 |
| CC(C)C[C@@H]1NC(=O)[C@@]23C(=O)N[C@@H](Cc4ccccc4)C2[C@H](C)[C@@]2(C)O[C@H]2C3/C=C/C/C=C\CNC(=O)[C@@H](C)NC1=O (stereo not given in full) | -0.702 | 0.0935 | 0.58 | -0.463 | -1.19 | -0.228 | 0.0899 | -0.636 | -0.212 | -0.116 |
| O=C1C2C=CC(C(O)C=Cc3ccc([N+](=O)[O-])cc3)N(Nc3ccccc3)C2C(=O)N1c1ccccc1 (stereo not given) | 1.36 | -0.486 | 0.0857 | 1.37 | -0.0507 | 0.0037 | -0.0866 | -0.397 | 0.568 | 0.742 |
| COCC(=C=CC[C@@H](O)c1cccc(OCCO)c1)CCO | 0.328 | 0.22 | -0.313 | 0.32 | 0.281 | 0.129 | -0.372 | -0.0987 | 0.69 | 1.73 |
| CCCNC(=O)[C@@]1(C)c2ccccc2C(=O)N(Cc2ccccc2)[C@H]1c1ccc(CO)cc1 | 0.391 | 0.398 | -0.626 | -0.0596 | 0.095 | -0.197 | -0.0421 | -0.378 | 0.78 | -0.612 |
| C=CC[C@H](OC(=O)Nc1ccc(SC)cc1)c1ccc(OCCO)cc1 | -0.833 | 1.34 | -0.952 | -0.316 | 0.461 | -0.0994 | 0.0188 | 1.48 | -0.286 | 0.191 |
| CC(=O)n1cc(C(O)C2C=CC3C(=O)N(c4ccccc4)C(=O)C3N2Nc2ccc(C(C)C)cc2)c2ccccc21 (stereo not given) | 0.656 | -0.909 | -0.0688 | 2.53 | 1.38 | -0.0394 | 0.0328 | 1.41 | 1.68 | 1.6 |
| COc1cc2c(cc1O)C(c1ccc(CN3CCCC3)cc1)N(C)CC2 (stereo not given) | -1.7 | -1.02 | 0.351 | 0.571 | 0.673 | -0.173 | -0.359 | 0.452 | -0.862 | 0.0735 |
| C=CCC(OC(C)=O)[C@@H]1[C@@H](N(Cc2ccc(-c3cccc(C(F)(F)F)c3)o2)C(=O)c2cccc3ccccc23)c2cc(OCCCO)ccc2N1C(=O)Cc1ccc(OC)cc1 (stereo not given in full) | 0.328 | -0.72 | -0.391 | -0.534 | -0.738 | -0.208 | 0.167 | -0.083 | 0.0368 | -0.0191 |
| COc1ccc([Si](C)(C)[C@H]2[C@H](CCO)O[C@@]3(C(=O)N(Cc4ccc(N5C(=O)c6ccccc6Oc6ccccc65)cc4)c4ccccc43)[C@@H]2C)cc1 | -0.451 | -4.8 | -0.804 | 0.12 | 0.908 | -0.124 | 0.0121 | 0.0078 | -0.438 | -0.516 |
| CCCCC(=C=CC[C@H](O)c1ccc(OCCO)cc1)C[C@H](O)COCc1ccccc1 | 0.383 | -1.77 | -0.233 | -0.567 | -0.377 | -0.0685 | 0.14 | -0.0168 | 0.941 | 0.134 |
| O=C1[C@@H]2[C@@H](CC(COc3ccccc3)=C3[C@@H](CCc4ccccc4)OB(O)C[C@@H]32)C(=O)N1Cc1ccccc1 | -0.458 | -1.36 | 0.222 | 0.0454 | 0.171 | -0.124 | -0.0011 | -0.465 | -0.0169 | -0.0025 |
| CN(C)C(=O)[C@]1(CCS(=O)(=O)c2ccccc2)N=C(c2ccc(OCCCO)cc2)O[C@@H]1c1ccccc1 | 1.44 | -2.25 | 0.389 | 1.72 | 0.513 | -0.034 | 0.582 | -0.565 | 1 | 0.915 |
| C=CCNC(=O)[C@@H]1[C@H]2C(=O)O[C@H](c3ccccc3)[C@H](c3ccccc3)N2[C@H](c2ccc(OCCO)cc2)[C@@]12C(=O)N(C(=O)OCCOC)c1ccc(C#CCCO)cc12 | 1.33 | -0.459 | 0.909 | 0.88 | -0.381 | 0.0229 | -0.0769 | -0.519 | 0.262 | 1.35 |
| C=CCOC(=O)[C@H]1[C@@H]2C(=O)O[C@@H](c3ccccc3)[C@@H](c3ccccc3)N2[C@@H](c2ccc(OCCOC(=O)[C@H]3C[C@H]4C(=O)N[C@@H](CCCCNC(C)=O)C(=O)N4[C@H]3c3cccc(OCCO)c3)cc2)[C@]12C(=O)Nc1ccc(I)cc12 | 1.42 | -1.21 | 0.801 | -0.0021 | -0.451 | 0.0825 | -0.705 | -0.632 | 0.339 | 0.975 |
